Measured values as given in PubChem BioAssay (EPA / NIEHS).
Inconclusive results are not listed. Calls of active or inactive are those of the source. How the source made its calls, unless noted: active means hit-call score of the fitted dose curve at least 0.9, where 1 is the maximum; inactive means score below 0.9.

Experiments:
[1] = ATG_TCF_b_cat_CIS: Attagene CIS-FACTORIAL HepG2 Assay for human T-Cell-Factor with beta-catenin (TCF/b-cat) (AID 2282965); conditions: HepG2 TCF/beta-catenin cis-reporter transcription, actives raise or lower the signal
Method in brief: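 HepG2 cells transiently transfected with multiple cis-promoter-regulated reporter transcription units, so endogenous transcription factor activity is measured. Reporter mRNA read 24 hours after dosing by RT-PCR, fluorescent labelling and capillary electrophoresis; bidirectional fitting against DMSO.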

[2] = ATG_TAL_CIS: Attagene CIS-FACTORIAL HepG2 Assay for human TAL Basal Promoter (AID 2282966); conditions: HepG2 Attagene cis-factorial TAL promoter reporter; actives raise or lower the signal;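 further: background control endpoint measuring basal TAL promoter reporter mRNA not a specific factor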
Method in brief: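 RT-PCR plus capillary electrophoresis quantifies reporter mRNA induction in transiently transfected HepG2 cells after 24 h chemical treatment. DMSO serves as negative control and baseline for bidirectional fitting.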

[3] = ATG_TGFb_CIS: Attagene CIS-FACTORIAL HepG2 Assay for human Transforming Growth Factor (TGF) (AID 2282967); conditions: HepG2 Attagene CIS TGFb reporter, mRNA transcription; actives raise or lower the signal
Method in brief: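 Transient MRTU transfection of HepG2 (FuGene 6). Dose 24 h. TriZol RNA, oligo(dT) RT, PCR, 6-FAM primer extension, HpaI cut, CE. Bidirectional fit, DMSO = baseline.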

[4] = ATG_VDRE_CIS: Attagene CIS-FACTORIAL HepG2 Assay for human Vitamin D Receptor Element (VDRE) (AID 2282968); conditions: HepG2 VDRE cis-reporter transcription, actives raise or lower the signal
Method in brief: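 RT-PCR/CE readout of reporter mRNA; HepG2, transient transfection, 24 h dosing; DMSO baseline; bidirectional analysis.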

[5] = target: Estrogen receptor (Homo sapiens) (UniProt P03372); assay: ATG_ERa_TRANS: Attagene TRANS-FACTORIAL HepG2 Assay for human Estrogen Receptor alpha (ERa) (AID 2282970; active means hit-call score of the fitted dose curve at least 0.9, where 1 is the maximum); conditions: HepG2 Attagene TRANS ERa GAL4 reporter, mRNA
Method in brief: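 Cells: HepG2, transiently transfected. Construct: GAL4-UAS reporter units regulated by exogenous NR-Gal4 chimeras. Time: 24 h. Detection: reporter mRNA by RT-PCR, capillary electrophoresis, fluorescence. Baseline: DMSO, upward fitting.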

[6] = target: X-box-binding protein 1 (Homo sapiens) (UniProt P17861); assay: ATG_Xbp1_CIS: Attagene CIS-FACTORIAL HepG2 Assay for human X-box Binding Protein 1 (XBP1) (AID 2282972); conditions: HepG2 XBP1 cis-element reporter, Attagene multiplex; actives raise or lower the signal
Chain of X-box-binding protein 1 (Homo sapiens) (P17861 whole entry, looked up, the tested form may be a part): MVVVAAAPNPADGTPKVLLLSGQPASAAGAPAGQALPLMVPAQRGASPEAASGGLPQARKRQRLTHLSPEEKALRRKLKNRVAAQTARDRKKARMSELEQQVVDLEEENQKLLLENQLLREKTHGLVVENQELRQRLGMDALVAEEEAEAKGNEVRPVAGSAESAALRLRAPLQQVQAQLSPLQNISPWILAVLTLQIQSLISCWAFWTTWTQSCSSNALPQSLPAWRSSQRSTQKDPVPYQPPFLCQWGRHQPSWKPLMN
Method in brief: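 Fluorescence-labelled cDNA fragments from reporter transcripts, separated by capillary electrophoresis, give the signal. Source: HepG2 cells transfected with promoter-driven reporter units, harvested 24 h post-dose. DMSO served as reference for bidirectional curve fitting.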

[7] = ATG_M_19_TRANS: Attagene TRANS-FACTORIAL HepG2 Assay for M19 Transcription Factor (Internal Marker) (AID 2282974; active means hit-call score of the fitted dose curve at least 0.9, where 1 is the maximum); conditions: HepG2 Attagene TRANS-FACTORIAL M19 internal marker reporter
Method in brief: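 Multiplexed TRANS format: HepG2 liver cells bearing transient GAL4-UAS reporter units, chemical treatment 24 h, reporter transcripts quantified by RT-PCR plus capillary electrophoresis. DMSO defines baseline.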

[8] = ATG_GAL4_TRANS: Attagene TRANS-FACTORIAL HepG2 Assay for GAL4 (Internal Marker) (AID 2282976; active means hit-call score of the fitted dose curve at least 0.9, where 1 is the maximum); conditions: HepG2 Attagene TRANS GAL4 internal marker reporter
Method in brief: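 In transfected human HepG2 liver cells dosed 24 h, GAL4 reporter mRNA serves as a baseline marker. Detection by RT-PCR with fluorescent capillary electrophoresis, activity fitted upward relative to DMSO.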

[9] = target: Oxysterols receptor LXR-beta (Homo sapiens) (UniProt P55055); assay: ATG_LXRb_TRANS: Attagene TRANS-FACTORIAL HepG2 Assay for human Liver X Receptor beta (LXRb) (AID 2282981; active means hit-call score of the fitted dose curve at least 0.9, where 1 is the maximum); conditions: HepG2 Attagene TRANS GAL4-LXRb reporter, mRNA
Chain of Oxysterols receptor LXR-beta (Homo sapiens) (P55055 whole entry, looked up, the tested form may be a part): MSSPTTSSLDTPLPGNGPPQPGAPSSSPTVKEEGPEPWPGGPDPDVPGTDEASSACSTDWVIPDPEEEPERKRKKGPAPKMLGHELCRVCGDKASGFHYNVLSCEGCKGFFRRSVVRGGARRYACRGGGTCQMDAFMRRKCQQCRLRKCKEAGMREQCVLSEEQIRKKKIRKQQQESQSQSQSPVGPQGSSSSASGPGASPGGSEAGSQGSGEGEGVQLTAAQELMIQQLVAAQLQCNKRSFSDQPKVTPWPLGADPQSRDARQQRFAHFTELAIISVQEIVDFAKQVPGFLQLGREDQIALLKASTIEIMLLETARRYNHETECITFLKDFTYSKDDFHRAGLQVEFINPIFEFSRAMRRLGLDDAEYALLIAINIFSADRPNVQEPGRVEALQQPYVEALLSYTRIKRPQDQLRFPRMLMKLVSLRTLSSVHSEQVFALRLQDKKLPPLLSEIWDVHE
Method in brief: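 In this TRANS format, exogenous chimeric NR-Gal4 protein activity, not endogenous factors, drives reporter expression in transfected human HepG2 cells. Exposure lasted 24 h; reporter mRNA was read by fluorescent capillary electrophoresis.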

[10] = target: Hepatocyte nuclear factor 4-alpha (Homo sapiens) (UniProt P41235); assay: ATG_HNF4a_TRANS: Attagene TRANS-FACTORIAL HepG2 Assay for human Hepatocyte Nuclear Factor 4 alpha (HNF4a) (AID 2282982; active means hit-call score of the fitted dose curve at least 0.9, where 1 is the maximum); conditions: HepG2 HNF4a transactivation reporter, mRNA readout
Chain of Hepatocyte nuclear factor 4-alpha (Homo sapiens) (P41235 whole entry, looked up, the tested form may be a part): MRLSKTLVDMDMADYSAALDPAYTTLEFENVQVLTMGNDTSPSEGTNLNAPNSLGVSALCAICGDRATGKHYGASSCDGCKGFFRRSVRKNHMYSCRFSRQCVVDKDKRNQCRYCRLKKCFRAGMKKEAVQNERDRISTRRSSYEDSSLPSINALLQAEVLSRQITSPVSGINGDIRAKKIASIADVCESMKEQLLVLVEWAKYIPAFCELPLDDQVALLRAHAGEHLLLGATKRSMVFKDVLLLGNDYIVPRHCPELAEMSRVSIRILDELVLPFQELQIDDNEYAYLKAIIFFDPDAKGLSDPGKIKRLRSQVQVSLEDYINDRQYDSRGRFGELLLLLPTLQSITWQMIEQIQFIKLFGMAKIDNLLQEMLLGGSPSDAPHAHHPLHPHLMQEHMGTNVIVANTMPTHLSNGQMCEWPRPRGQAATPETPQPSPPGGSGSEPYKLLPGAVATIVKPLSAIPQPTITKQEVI
Method in brief: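 Cells used were human HepG2, transiently carrying GAL4-UAS reporter units read out against exogenous NR-GAL4 chimeras. Reporter transcript levels after 24 h dosing were quantified by fluorescent RT-PCR and capillary electrophoresis.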

[11] = ATG_M_32_TRANS: Attagene TRANS-FACTORIAL HepG2 Assay for M32 Transcription Factor (Internal Marker) (AID 2282984; active means hit-call score of the fitted dose curve at least 0.9, where 1 is the maximum;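 further: transcript level of a background control reporter unit measured by RT-PCR and capillary electrophoresis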); conditions: HepG2 Attagene TRANS M32 internal marker reporter
Method in brief: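 Human hepatoma HepG2, transient MRTU transfection, 24 h treatment. RNA → RT-PCR → fluorescent primer extension → HpaI digest (2 h, 37 C) → CE. Positive-direction fit vs DMSO.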

[12] = target: Nuclear receptor subfamily 4 group A member 2 (Homo sapiens) (UniProt P43354); assay: ATG_NURR1_TRANS: Attagene TRANS-FACTORIAL HepG2 Assay for human Nuclear Receptor Related Protein 1 (NURR1) (AID 2282985; active means hit-call score of the fitted dose curve at least 0.9, where 1 is the maximum); conditions: HepG2 Attagene TRANS reporter, mRNA readout
Chain of Nuclear receptor subfamily 4 group A member 2 (Homo sapiens) (P43354 whole entry, looked up): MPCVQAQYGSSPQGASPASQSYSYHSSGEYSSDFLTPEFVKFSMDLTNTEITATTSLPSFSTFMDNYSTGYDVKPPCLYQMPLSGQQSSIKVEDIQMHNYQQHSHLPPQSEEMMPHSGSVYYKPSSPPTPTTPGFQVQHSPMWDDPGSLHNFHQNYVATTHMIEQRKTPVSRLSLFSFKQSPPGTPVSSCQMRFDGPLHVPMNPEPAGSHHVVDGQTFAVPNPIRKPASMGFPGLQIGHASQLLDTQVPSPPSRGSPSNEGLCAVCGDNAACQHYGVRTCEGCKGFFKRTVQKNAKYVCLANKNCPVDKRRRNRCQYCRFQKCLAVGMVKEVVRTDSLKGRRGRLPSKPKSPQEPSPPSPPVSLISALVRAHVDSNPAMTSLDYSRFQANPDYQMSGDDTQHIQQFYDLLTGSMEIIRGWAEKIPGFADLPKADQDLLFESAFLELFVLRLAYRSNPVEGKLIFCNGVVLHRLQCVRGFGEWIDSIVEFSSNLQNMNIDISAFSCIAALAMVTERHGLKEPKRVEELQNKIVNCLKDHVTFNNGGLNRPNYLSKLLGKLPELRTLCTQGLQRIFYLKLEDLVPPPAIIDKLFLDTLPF
Method in brief: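 After 24 h chemical dosing, total RNA from transiently transfected HepG2 cells was reverse-transcribed and reporter cDNA PCR-amplified, FAM-labelled and analysed by capillary electrophoresis. Activity fitted in positive direction, DMSO as negative control.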

[13] = target: Transcriptional activator Myb (Homo sapiens) (UniProt P10242); assay: ATG_Myb_CIS: Attagene CIS-FACTORIAL HepG2 Assay for human Myeloblastosis (Myb) Proto-Oncogene Transcription Factor (AID 2282986); conditions: HepG2 Attagene CIS-FACTORIAL Myb reporter transcription; actives raise or lower the signal
Chain of Transcriptional activator Myb (Homo sapiens) (P10242 whole entry, looked up): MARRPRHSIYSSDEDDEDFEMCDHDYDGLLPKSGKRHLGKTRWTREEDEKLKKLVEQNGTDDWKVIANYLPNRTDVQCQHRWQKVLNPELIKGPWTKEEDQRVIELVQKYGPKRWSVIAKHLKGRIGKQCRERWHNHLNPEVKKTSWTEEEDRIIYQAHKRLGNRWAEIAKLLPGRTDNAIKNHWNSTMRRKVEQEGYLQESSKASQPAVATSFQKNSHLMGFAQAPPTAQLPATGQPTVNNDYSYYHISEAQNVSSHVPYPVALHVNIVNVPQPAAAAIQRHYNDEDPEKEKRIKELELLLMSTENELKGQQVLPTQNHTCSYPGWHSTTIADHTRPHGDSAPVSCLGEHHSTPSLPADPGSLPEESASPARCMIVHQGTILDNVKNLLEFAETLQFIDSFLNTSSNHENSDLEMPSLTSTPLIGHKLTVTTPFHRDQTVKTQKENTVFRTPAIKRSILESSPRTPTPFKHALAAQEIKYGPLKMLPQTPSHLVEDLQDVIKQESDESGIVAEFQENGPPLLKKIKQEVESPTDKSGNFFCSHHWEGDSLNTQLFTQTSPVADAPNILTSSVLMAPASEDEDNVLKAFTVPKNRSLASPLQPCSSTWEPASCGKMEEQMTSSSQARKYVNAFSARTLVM
Method in brief: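 Using HepG2 liver cells bearing transiently transfected cis-promoter reporter constructs, the assay measures induction or loss of reporter mRNA after 24 hours of dosing. Detection used fluorescently labeled RT-PCR products separated by capillary electrophoresis.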

[14] = target: Glucocorticoid receptor (Homo sapiens) (UniProt P04150); assay: ATG_GR_TRANS: Attagene TRANS-FACTORIAL HepG2 Assay for human Glucocorticoid Receptor (GR) (AID 2282978; active means hit-call score of the fitted dose curve at least 0.9, where 1 is the maximum;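 further: activators score as hits since higher reporter transcript over DMSO is fitted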); conditions: HepG2 Attagene TRANS GR reporter, mRNA transcription
Chain of Glucocorticoid receptor (Homo sapiens) (P04150 whole entry, looked up, the tested form may be a part): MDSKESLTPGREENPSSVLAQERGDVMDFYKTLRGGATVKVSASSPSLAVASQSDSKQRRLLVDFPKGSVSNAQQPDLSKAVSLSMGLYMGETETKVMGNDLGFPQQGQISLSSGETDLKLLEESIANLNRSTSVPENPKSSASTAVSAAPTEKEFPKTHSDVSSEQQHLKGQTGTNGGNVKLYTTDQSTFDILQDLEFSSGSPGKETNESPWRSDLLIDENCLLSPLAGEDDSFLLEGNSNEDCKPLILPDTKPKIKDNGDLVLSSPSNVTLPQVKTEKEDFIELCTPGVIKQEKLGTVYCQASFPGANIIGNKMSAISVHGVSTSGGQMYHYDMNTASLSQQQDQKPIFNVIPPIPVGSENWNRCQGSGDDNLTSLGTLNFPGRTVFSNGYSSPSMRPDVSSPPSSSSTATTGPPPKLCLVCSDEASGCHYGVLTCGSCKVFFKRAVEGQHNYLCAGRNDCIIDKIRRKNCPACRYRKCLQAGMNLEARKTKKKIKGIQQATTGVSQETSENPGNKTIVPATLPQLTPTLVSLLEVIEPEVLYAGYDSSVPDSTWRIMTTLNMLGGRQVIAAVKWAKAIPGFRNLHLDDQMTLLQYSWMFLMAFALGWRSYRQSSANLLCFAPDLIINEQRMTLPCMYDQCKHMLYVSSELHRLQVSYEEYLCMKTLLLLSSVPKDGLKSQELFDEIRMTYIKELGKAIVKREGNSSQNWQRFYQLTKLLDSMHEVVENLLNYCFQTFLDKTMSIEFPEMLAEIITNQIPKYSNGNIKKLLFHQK
Method in brief: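 Transiently transfected HepG2 cells express chimeric NR-GAL4 proteins acting on GAL4-UAS reporter units. Compounds are applied for 24 h. mRNA induction over DMSO is measured by capillary electrophoresis.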

[15] = target: Bile acid receptor (Homo sapiens) (UniProt Q96RI1); assay: ATG_FXR_TRANS: Attagene TRANS-FACTORIAL HepG2 Assay for Farnesoid X Receptor (FXR) (AID 2282979; active means hit-call score of the fitted dose curve at least 0.9, where 1 is the maximum;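 further: hits raise reporter mRNA above DMSO so AC50 marks FXR activation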); conditions: HepG2 Attagene TRANS FXR-GAL4 reporter transcription
Chain of Bile acid receptor (Homo sapiens) (Q96RI1 whole entry, looked up, the tested form may be a part): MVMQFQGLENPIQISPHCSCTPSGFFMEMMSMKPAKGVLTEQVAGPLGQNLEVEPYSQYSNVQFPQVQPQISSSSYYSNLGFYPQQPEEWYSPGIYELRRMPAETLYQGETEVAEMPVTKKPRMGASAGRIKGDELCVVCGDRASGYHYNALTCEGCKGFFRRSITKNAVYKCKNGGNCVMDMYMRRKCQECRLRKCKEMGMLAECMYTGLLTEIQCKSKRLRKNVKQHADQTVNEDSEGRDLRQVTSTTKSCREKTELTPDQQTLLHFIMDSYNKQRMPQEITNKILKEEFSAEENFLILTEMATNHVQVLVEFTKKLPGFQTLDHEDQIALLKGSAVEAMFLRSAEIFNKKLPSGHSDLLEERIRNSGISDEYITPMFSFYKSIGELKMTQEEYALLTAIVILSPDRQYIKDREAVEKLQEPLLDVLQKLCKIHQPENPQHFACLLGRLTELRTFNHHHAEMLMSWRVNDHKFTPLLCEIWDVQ
Method in brief: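 Reporter transcripts from transfected HepG2 cells were measured 24 h after dosing, using RT-PCR with capillary electrophoresis of 6-FAM-labelled fragments. The read-out reflects activity of exogenous FXR-Gal4 chimera on GAL4-UAS units, with induction relative to DMSO.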

[16] = ATG_M_06_TRANS: Attagene TRANS-FACTORIAL HepG2 Assay for M06 Transcription Factor (Internal Marker) (AID 2282983; active means hit-call score of the fitted dose curve at least 0.9, where 1 is the maximum); conditions: HepG2 Attagene TRANS M06 internal marker reporter
Method in brief: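 Cells: HepG2, transient multi-reporter transfection. Exposure: 24 h. Detection: RT-PCR, 6-FAM labelling, HpaI digestion (2 h, 37 °C), capillary electrophoresis. Baseline: DMSO.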

[17] = target: Oxysterols receptor LXR-alpha (Homo sapiens) (UniProt Q13133); assay: ATG_LXRa_TRANS: Attagene TRANS-FACTORIAL HepG2 Assay for human Liver X Receptor alpha (LXRa) (AID 2282980; active means hit-call score of the fitted dose curve at least 0.9, where 1 is the maximum); conditions: HepG2 Attagene TRANS reporter, LXRa transactivation
Chain of Oxysterols receptor LXR-alpha (Homo sapiens) (Q13133 whole entry, looked up, the tested form may be a part): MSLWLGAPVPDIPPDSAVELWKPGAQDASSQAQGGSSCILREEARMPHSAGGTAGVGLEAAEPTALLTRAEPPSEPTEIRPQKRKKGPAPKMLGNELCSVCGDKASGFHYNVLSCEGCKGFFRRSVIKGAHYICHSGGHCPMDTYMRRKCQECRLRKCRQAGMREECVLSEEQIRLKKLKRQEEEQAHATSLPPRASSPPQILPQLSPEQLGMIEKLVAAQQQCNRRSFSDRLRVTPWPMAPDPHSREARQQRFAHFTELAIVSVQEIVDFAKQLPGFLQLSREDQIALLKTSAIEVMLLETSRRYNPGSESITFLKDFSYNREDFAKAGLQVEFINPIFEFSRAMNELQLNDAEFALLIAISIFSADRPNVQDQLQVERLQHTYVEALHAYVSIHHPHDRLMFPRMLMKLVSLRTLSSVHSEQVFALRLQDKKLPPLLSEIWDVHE
Method in brief: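 Chemical-induced reporter mRNA measured by RT-PCR with fluorescent labelling and capillary electrophoresis after 24 h dosing of transiently transfected HepG2 cells expressing exogenous NR-Gal4 chimeras; increases scored against DMSO baseline.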

[18] = target: Estrogen-related receptor gamma (Homo sapiens) (UniProt P62508); assay: ATG_ERRg_TRANS: Attagene TRANS-FACTORIAL HepG2 Assay for human Estrogen-Related Receptor gamma (ERRg) (AID 2282977; active means hit-call score of the fitted dose curve at least 0.9, where 1 is the maximum;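 further: hits increase reporter signal over DMSO so potencies reflect activators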); conditions: HepG2 Attagene TRANS reporter, ERRg transactivation
Chain of Estrogen-related receptor gamma (Homo sapiens) (P62508 whole entry, looked up, the tested form may be a part): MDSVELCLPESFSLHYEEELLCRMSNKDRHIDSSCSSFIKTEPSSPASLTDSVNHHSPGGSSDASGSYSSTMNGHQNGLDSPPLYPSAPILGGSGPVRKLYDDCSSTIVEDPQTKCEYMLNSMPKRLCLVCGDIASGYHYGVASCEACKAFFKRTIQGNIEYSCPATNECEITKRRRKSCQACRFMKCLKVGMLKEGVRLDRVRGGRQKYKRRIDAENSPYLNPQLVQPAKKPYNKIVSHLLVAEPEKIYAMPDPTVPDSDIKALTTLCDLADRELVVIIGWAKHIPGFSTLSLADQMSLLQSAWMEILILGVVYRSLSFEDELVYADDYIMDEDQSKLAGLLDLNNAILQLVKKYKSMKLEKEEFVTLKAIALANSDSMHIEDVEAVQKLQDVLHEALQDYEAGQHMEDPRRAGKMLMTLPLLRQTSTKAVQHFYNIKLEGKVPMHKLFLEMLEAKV
Method in brief: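 HepG2 cells transiently transfected with multiplexed GAL4-UAS reporter units driven by chimeric NR-Gal4 proteins; 24 h exposure. Reporter mRNA quantified by RT-PCR, fluorescent labelling, HpaI digestion and capillary electrophoresis; gain of signal vs DMSO.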

[19] = target: Steroid hormone receptor ERR1 (Homo sapiens) (UniProt P11474); assay: ATG_ERRa_TRANS: Attagene TRANS-FACTORIAL HepG2 Assay for human Estrogen-Related Receptor alpha (ERRa) (AID 2282971; active means hit-call score of the fitted dose curve at least 0.9, where 1 is the maximum); conditions: HepG2 Attagene TRANS reporter, ERRa transactivation
Method in brief: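 Reporter transcripts from ERRa-Gal4 chimera activity measured in transiently transfected human HepG2 cells 24 hours after dosing, using RT-PCR with 6-FAM primer extension, HpaI digestion and capillary electrophoresis; DMSO is baseline.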

Measured: outcome

c1ccc(Cc2ccccc2)cc1
not listed: [14] | [15] | [16] | [17] | [18] | [19]
inactive: all other assays above

C=C/C(C)=C/C/C=C(\C)CCC=C(C)C
not listed: [7] | [8] | [9] | [10] | [17] | [18] | [19]
inactive: all other assays above

CC1=CC[C@@H]2C[C@H]1C2(C)C
inactive: [1] | [2] | [3] | [4] | [6] | [17] | [16] | [12] | [13]

NS(=O)(=O)c1cc(C(=O)O)c(NCc2ccco2)cc1Cl
inactive: [1] | [2] | [3] | [4] | [8] | [18] | [11] | [13]

O=[N+]([O-])c1cc(N(CCO)CCO)ccc1NCCO
inactive: [1] | [2] | [3] | [4] | [6] | [7] | [10] | [16] | [11] | [13]

O=S1(=O)CC=CC1
inactive: [1] | [2] | [3] | [4] | [6] | [7] | [8] | [17] | [10] | [13]

NC(N)=S
not listed: [5] | [7] | [9] | [12] | [15] | [18] | [19]
inactive: all other assays above

Nc1ccc(O)c(N)c1
not listed: [5] | [6] | [10] | [14] | [15] | [16]
inactive: all other assays above

CCC(=O)OCC=Cc1ccccc1
not listed: [5] | [7] | [9] | [12] | [14] | [17] | [18] | [19]
inactive: all other assays above
